Tau fil binding – tau filament binding; P10636; Potency, µM (doses to about 57.1 µM), for inactives: at the top dose activity change, negative = inhibition; recombinant tau filaments, thioflavin S fluorescence, 15 h; filaments grown with octadecylsulfate alongside compound; hit rate 2% among 71,000;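 note: % is set by controls: 0 for no effect and ±100 for the full control effect; actives lower thioflavin S fluorescence by blocking filaments or displacing dye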
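ThS-based fibril read: tau 1 uM final, inducer ODS 30 uM final, 37 C for 15 h, ex 450/em 510 nm.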
ERK AVP block – vasopressin-driven ERK pathway inhibition. HEK293-V1b, vasopressin-stimulated pERK AlphaScreen. Potency, µM (doses to about 57.5 µM), without a hit: at the top dose activity, negative = inhibition, hits mostly inhibitors. hit rate 0.99% among 72,000; note: % is set by controls: 0 for no effect and ±100 for the full control effect; nearly all actives have a fitted effect of over 55% in size
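qHTS, compounds titrated on V1b-expressing HEK293 cells. Preincubation 30 min at 37C, vasopressin 25 nM for 5 min, lysis 10 min, bead incubation 5 hr at room temperature.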
Bst PK mod – modulators of Bacillus stearothermophilus pyruvate kinase; purified pyruvate kinase, luminescence ATP production; ribose 5-phosphate activator present at AC10; Potency, µM; hit rate 1.2% among 51,000; in the data active = potency below about 11 µM; inconclusive = mostly about 12 µM to 25 µM;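 the screen sought inhibitors and activators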;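 note: scaled between full activation by ribose 5 phosphate and full inhibition by luteolin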
Luciferase inh – blocks Photinus pyralis firefly luciferase activity | hit rate 2.2% among 72,000 | Potency, µM (doses to about 57.1 µM), for inactives: at the top dose activity change, negative = inhibition, actives largely listed as inhibitors | purified firefly luciferase, luminescence, 8 min | P08659; note: % is set by controls: 0 for no effect and ±100 for the full control effect; nearly all actives have a fitted effect of over 40% in size
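Firefly luciferase (PKLight detection mix) with 10 uM ATP in pH 7.2 imidazole buffer (KCl, MgCl2, Tween 20, BSA). Compounds tested across a concentration series (qHTS). Luminescence read after 8 min at ambient temperature.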
HEK293 cAMP cs – parental HEK293 cAMP activation (counter-screen). parental HEK293 CNG cAMP sensor, membrane potential fluorescence. Potency, µM (titrated, usually from 57.1 µM), for inactives: at the highest dose activation, most hits filed as activators. hit rate 2.5% among 73,000. AID 938; note: % of control where 0% means no effect; nearly all actives have a fitted effect of over 55% in size
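Parental HEK 293 cells stably expressing a modified CNG channel (no TSHR) report cAMP rise as membrane depolarization. Membrane potential dye with 100 uM RO 20-1724 was loaded for 60 min at room temperature, then compound added for 30 min; fluorescence read at 590 nm.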
TSHR ag – TSH receptor (human) agonism | P16473 | HEK293-CNG-TSHR cells (CNG channel as cAMP sensor), membrane potential dye, cAMP | Potency, µM (titrated, usually from 57.1 µM), for the others: at the top dose activation, usual class: activators | hit rate 0.48% among 73,000 | AID 926; active = well fitted activation curve with a large enough effect in the main read-out, with a control signal flat, not every such curve was filed as active; inconclusive = small, poorly fitted or top-dose-only effect, or a change in a side signal; inactive = no such curve, though single readings can be large or run the other way; % of control where 0% means no effect;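 note: the control signal comes from parental cells without the receptor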
Target sequence (P16473 whole entry, looked up): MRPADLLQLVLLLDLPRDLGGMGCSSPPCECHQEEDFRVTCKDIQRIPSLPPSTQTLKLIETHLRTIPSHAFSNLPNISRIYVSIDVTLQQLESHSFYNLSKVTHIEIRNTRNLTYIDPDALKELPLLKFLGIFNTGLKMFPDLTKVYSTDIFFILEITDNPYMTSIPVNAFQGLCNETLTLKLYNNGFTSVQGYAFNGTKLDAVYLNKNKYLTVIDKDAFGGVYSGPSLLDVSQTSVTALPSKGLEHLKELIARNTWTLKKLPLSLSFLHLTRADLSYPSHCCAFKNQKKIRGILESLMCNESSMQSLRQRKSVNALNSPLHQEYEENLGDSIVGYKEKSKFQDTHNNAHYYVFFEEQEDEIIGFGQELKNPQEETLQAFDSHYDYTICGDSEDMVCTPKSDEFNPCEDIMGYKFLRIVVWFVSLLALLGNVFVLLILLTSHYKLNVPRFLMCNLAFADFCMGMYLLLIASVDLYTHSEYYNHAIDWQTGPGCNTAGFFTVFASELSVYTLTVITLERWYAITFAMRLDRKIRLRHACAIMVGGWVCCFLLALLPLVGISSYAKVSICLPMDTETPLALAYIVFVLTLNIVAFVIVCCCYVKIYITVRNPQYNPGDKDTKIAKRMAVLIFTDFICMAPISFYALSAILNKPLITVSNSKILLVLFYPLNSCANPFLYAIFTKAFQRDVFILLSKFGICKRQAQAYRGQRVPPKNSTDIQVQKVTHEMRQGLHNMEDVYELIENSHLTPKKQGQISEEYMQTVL
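HEK 293 cells stably expressing TSHR and a modified CNG channel, with CNG-only parental cells as counterscreen, were preloaded 60 min at room temperature with membrane potential dye containing 100 uM RO 20-1724. Compound exposure was 30 min, and depolarization was read as fluorescence at 590 nm.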
* marks the source's active call; other numbers are inactive results; ? = inconclusive; . = no result given; ! = not active in a repeat; [ ] = remark or other dose. Shown are actives, neighbours in structure and some others; about 7.2% of the full set was active somewhere. Unless noted, calls come from the whole dose curve; as a rule, active = well fitted curve in the direction sought with a large enough effect; inconclusive = small, poorly fitted or top-dose-only effect, or another doubt; inactive = no such curve, though single readings can be large; an effect the other way counts as inactive or inconclusive. Potency is the fitted concentration of half-maximal effect.

SMILES	Tau fil binding	ERK AVP block	Bst PK mod	Luciferase inh	HEK293 cAMP cs	TSHR ag
CN(C)[C@@H]1C(=O)C(C(N)=O)=C(O)[C@]2(O)C(=O)C3=C(O)c4c(O)cccc4[C@](C)(O)[C@H]3C[C@@H]12	-3.8%[11.4 µM]	-1.3%[11.5 µM]	.	-1.5%[11.4 µM]	6.5%[11.4 µM]	-6.8%[11.4 µM]
Nc1ccc(N2CCN(Cc3ccccc3Cl)CC2)c(Cl)c1	25.1µM*	-22.5%	.	-1.4%	-12.0%	-13.7%
Cc1ccc(C(=O)Nc2nc3ccccc3n2CCN2CCCC2)cc1	174.3%	?	.	12.6µM*	-72.4%	?
CCCCCCCCCCCCCl	-4.6%	16.5%	.	.	-17.0%	?
O=C(c1cc2ccccc2oc1=O)N1CCC2(CC1)OCCO2	-16.4%	-3.6%	>57	4.6%	3.2%	-5.7%
CC(C)NC[C@H](O)c1ccc(N)c(C#N)c1	?	?	.	-0.6%	0.005µM*	?
CN(C)CS/C(N)=N/[C@H](O)C(Cl)(Cl)Cl	25.9%[11.4 µM]	3.9%[11.5 µM]	.	4.2%[11.4 µM]	-10.0%[11.4 µM]	0.2%[11.4 µM]
COc1cc2c(cc1OC)[C@@]13CCN4C=C5CCO[C@H]6CC(=O)N2[C@@H]1[C@@H]6[C@H]5C[C@H]43	5.2%[11.4 µM]	-0.7%[11.5 µM]	.	2.5%[11.4 µM]	-5.7%[11.4 µM]	2.8%[11.4 µM]
CC(C)c1ccc2c(c1)CC[C@@H]1[C@@](C)(CN)CCC[C@@]21C	31.6µM*	.	.	1.0%[11.4 µM]	-30.1%	?
C[C@@]12CCC3C(CCC4=CC(=O)CC[C@]43C)C1CCC2O (some centres undefined)	.	31.6µM*	.	.	.	.
C[C@@H](Cc1ccc2c(c1)OC(C(=O)O)(C(=O)O)O2)NC[C@H](O)c1cccc(Cl)c1	6.6%	0.0%	.	-0.3%	20.7%	.
CN1CCN(C(=O)COc2ccc3ccccc3c2Br)CC1	15.8µM*	30.6%	>57	0.0%	4.7%	0.0%
CC1=NN(c2ccc(S(=O)(=O)O)cc2C)C(=[OH+])[C@H]1N=Nc1cc(S(=O)(=O)O)ccc1C(=O)O.O.[Cr]	0.8%[11.4 µM]	-4.2%[11.5 µM]	.	2.4%[11.4 µM]	?	?
O=P(c1ccccc1)(c1ccccc1)N1CC2(CC2)CC(O)(c2ccccc2)C1 (centres undefined)	2.3%	12.7%	.	.	0.794µM*	?
COc1ccc(C(=O)c2c(C)n(CCN3CCOCC3)c3cc(I)ccc23)cc1	?	1.1%	.	0.4%	6.31µM*	?
O=C1Nc2ccccc2C2(CCN(CCc3ccc(C(F)(F)F)cc3)CC2)O1	.	15.8µM*	.	.	?	?
O=C(O)[C@@H]1C[C@H]2C[C@@H](CP(=O)(O)O)CC[C@H]2CN1	31.6µM*	16.7%	.	-0.6%	0.4%	3.7%
COC(=O)[C@@]1(Cc2ccccc2)[C@H]2c3cc(C(=O)N(C)C)[nH]c3C[C@H]2CN1C(=O)c1ccccc1	6.5%	1.9%	.	.	?	?
CCCCCCC[n+]1ccc(-c2cc[n+](CCCCCCC)cc2)cc1	15.8µM*	-20.9%	.	0.3%	-7.2%	-3.6%
Cc1cc(Cl)ccc1OCC(=O)N1CCN(C)CC1	4.3%	-14.0%	.	0.7%	6.1%	2.3%
CCC1=C(C[C@H]2NCCc3cc(OC)c(OC)cc32)C[C@H]2c3ccccc3CCN2C1	-0.8%[11.4 µM]	-17.6%[11.5 µM]	.	0.4%[11.4 µM]	?	?
C=CCN1CC[C@@]23CCCC[C@@H]2[C@@H]1Cc1ccc(O)cc13	-0.1%	20.8%	.	0.4%	10.5%	20.9%
CC(=O)N(C1=NCCCS1)c1ccc(F)cc1	-2.5%	0.3%	>57	3.4%	1.58µM*	?
COC(=O)[C@@]1(Cc2ccccc2)[C@H]2c3cc(C(=O)N(C)C)n(C)c3C[C@H]2CN1C(=O)c1ccccc1	39.9%	1.7%	.	.	25.1µM*	?
CC(=O)c1ccc2c(c1)N(CCCN(C)C)c1ccccc1S2	3.16µM*	10.3%[25.7 µM]	.	4.6%[25.5 µM]	?	?
SMILES	Tau fil binding	ERK AVP block	Bst PK mod	Luciferase inh	HEK293 cAMP cs	TSHR ag
CC(C)C(=O)c1cn(Cc2ccccc2C#N)c2ccccc12	17.9%	-8.3%	>57	0.3%	25.1µM*	?
C[C@H]1CC[C@@H]2[C@@H](C)[C@H]3[C@H](C[C@H]4[C@@H]5CC=C6CC(O[C@@H]7O[C@H](CO)[C@H](O)[C@H](O[C@@H]8O[C@H](CO)[C@@H](O)[C@H](O)[C@H]8O)[C@H]7O[C@H]7O[C@@H](C)[C@H](O)[C@@H](O)[C@H]7O)CC[C@]6(C)[C@H]5CC[C@]34C)N2C1 (some centres undefined)	120.3%	8.1%	.	.	4.3%	6.1%
C[CH2][Hg][S]c1ccccc1C(=O)O	.	10µM*	.	.	.	.
CC(=O)[C@H]1CC[C@H]2[C@@H]3CCC4=CC(=O)CC[C@]4(C)[C@H]3CC[C@]12C	83.3%	?	>25.6	1.4%[25.5 µM]	?	?
CC[C@H](CO)NC(=O)[C@@H]1C=C2c3cccc4[nH]cc(c34)C[C@@H]2N(C)C1	20.3%	-13.5%	.	1.1%	?	?
CN1CC[C@@]2(CCCN(C(=O)c3ccco3)C2)C1	-1.2%	1.5%	.	1.6%[11.4 µM]	1.4%	1.9%
COc1ccccc1N1CCN(Cc2ccccc2Cl)CC1	.	.	.	.	11.4%	8.1%
COc1cc2c(cc1OC)-c1c(O)c(OC)cc3c1[C@@H](C2)N(C)CC3	31.6µM*	.	.	-1.0%[11.4 µM]	10.2%	-4.0%
Nc1nc(N)c(N=Nc2ccc([As](=O)(O)O)c(O)c2)c(N)n1	-2.6%[11.4 µM]	-4.6%[11.5 µM]	.	0.0%[11.4 µM]	-2.5%[11.4 µM]	4.0%[11.4 µM]
CN(C(=O)c1ccco1)C1(c2ccccc2Cl)CCCCC1=O (centres undefined)	7.2%	-18.9%	>57	3.7%	20µM*	?
CC(=O)c1c(O)n(C)c(=S)n(-c2ccccc2)c1=O	-0.4%	-1.3%	>57	0.7%	1µM*	?
CC1CC[C@@]2(OC1)O[C@@H]1[C@@H](O)[C@H]3C4CC[C@H]5C[C@@H](O[C@@H]6O[C@H](CO)[C@H](O[C@@H]7O[C@H](CO)[C@@H](O)[C@H](O[C@@H]8OC[C@@H](O)[C@H](O)[C@H]8O)[C@H]7O[C@@H]7O[C@H](CO)[C@@H](O)[C@H](O[C@@H]8O[C@H](CO)[C@@H](O)[C@H](O)[C@H]8O)[C@H]7O)[C@H](O)[C@H]6O)[C@H](O)C[C@]5(C)C4CC[C@]3(C)[C@H]1[C@@H]2C (some centres undefined)	.	39.8µM*	.	.	.	.
CCN1C(=O)c2c(C)nc3ccccc3c2C1=O	15.8µM*	?	>57	1.3%	0.9%	-3.2%
O=C(O)[C@H]1CCN1	-1.5%	-5.9%	.	3.7%	-15.5%	8.8%
ClCC[N+]12CC[N+](CCCl)(CC1)C2 (tested in a mixture with another compound)	-9.2%[11.4 µM]	-5.5%[11.5 µM]	.	1.6%[11.4 µM]	3.6%[11.4 µM]	1.3%[11.4 µM]
C=CCn1c(O)c(C(C)=Nc2ccc(N(C)C)cc2)c(=O)[nH]c1=O	-18.9%	12.6µM*	>57	1.9%	-0.1%	4.2%
Cc1cc(N=Nc2ccccc2C)ccc1N	7.94µM*	?	.	.	-57.7%	?
CC1=NN(c2ccccc2)C(=O)[C@@H]1N=Nc1ccc([As](=O)(O)O)c(O)c1	3.16µM*	13.8%[11.5 µM]	.	-2.1%[11.4 µM]	0.1%[11.4 µM]	8.8%[11.4 µM]
CN(C)CCC(C#N)(c1ccccc1)c1ccccc1	-2.2%[11.4 µM]	-13.6%[11.5 µM]	.	0.9%[11.4 µM]	27.5%[11.4 µM]	0.6%[11.4 µM]

Screens deposited in PubChem BioAssay by National Center for Advancing Translational Sciences (NCATS).
